Source: the supplement of paper PMC11001985
A number with no mark means an inactive call.

compound: C#CCNC(=O)CCSSCCC(=O)NCCc1ccc(C=O)c(C=O)c1; test: lysine labeling ratio R10:1 (500 µM / 50 µM probe), SILAC-ABPP in living cells; higher = lower intrinsic lysine reactivity toward the probe, active = 2 or less; details: HeLa; probe concentrations 500 vs 50 µM
Method in brief: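 In PBS at room temperature, living HeLa cells grown with SILAC light or heavy labels were treated with 50 µM or 500 µM of an alkyne-tagged, disulfide-linked lysine probe, with label swaps in both directions. Analysis was by LC-MS/MS on a TIMS-TOF Pro after click to biotin-azide, neutravidin capture and DTT release. For each lysine, R is the median across forward and reverse replicates of the filtered median high-probe/low-probe MS1 peptide ratio, capped at 20.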

UniProt Q9Y6N7, sequence (Q9Y6N7 whole entry): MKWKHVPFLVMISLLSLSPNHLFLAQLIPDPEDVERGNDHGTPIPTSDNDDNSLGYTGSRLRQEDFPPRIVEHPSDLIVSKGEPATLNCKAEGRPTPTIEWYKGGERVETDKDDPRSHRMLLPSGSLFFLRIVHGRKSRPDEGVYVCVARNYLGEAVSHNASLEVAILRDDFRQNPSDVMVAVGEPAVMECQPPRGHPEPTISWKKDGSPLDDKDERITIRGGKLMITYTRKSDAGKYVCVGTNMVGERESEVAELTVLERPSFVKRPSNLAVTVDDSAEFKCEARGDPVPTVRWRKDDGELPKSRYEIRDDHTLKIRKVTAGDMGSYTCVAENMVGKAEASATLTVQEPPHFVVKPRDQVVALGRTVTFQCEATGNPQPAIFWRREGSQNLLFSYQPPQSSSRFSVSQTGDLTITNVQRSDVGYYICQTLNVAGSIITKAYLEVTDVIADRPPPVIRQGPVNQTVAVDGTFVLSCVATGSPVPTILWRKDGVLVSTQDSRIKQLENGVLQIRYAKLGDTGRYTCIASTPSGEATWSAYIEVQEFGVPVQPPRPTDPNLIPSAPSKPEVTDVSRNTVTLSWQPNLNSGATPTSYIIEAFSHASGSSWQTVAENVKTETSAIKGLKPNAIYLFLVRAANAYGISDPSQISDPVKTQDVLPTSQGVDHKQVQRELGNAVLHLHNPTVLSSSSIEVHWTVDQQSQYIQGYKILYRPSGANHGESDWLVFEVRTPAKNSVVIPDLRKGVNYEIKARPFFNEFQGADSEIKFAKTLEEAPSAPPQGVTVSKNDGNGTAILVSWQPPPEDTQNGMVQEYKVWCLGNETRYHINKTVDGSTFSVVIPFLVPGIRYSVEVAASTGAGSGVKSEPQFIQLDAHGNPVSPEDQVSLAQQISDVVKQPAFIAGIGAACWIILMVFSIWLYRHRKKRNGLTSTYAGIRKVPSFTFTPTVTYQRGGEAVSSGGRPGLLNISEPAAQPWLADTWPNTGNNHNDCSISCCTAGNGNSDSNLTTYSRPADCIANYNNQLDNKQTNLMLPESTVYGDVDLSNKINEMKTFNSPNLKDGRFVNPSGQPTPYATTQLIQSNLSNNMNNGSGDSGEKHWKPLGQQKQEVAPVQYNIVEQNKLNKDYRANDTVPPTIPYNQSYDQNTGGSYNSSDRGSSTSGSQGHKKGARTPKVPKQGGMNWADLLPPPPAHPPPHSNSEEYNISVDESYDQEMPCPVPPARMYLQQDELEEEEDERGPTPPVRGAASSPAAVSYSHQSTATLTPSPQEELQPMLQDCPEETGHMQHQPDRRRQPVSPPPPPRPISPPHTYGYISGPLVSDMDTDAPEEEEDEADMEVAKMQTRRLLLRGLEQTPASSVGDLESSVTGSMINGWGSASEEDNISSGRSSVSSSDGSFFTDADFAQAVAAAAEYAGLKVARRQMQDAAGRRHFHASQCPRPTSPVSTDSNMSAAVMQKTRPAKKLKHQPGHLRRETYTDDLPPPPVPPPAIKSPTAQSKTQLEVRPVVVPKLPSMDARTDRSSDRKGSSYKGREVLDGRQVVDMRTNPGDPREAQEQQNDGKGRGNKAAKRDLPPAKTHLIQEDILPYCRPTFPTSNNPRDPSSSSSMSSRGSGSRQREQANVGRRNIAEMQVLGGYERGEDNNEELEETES
UniProt P05783, sequence (P05783 whole entry): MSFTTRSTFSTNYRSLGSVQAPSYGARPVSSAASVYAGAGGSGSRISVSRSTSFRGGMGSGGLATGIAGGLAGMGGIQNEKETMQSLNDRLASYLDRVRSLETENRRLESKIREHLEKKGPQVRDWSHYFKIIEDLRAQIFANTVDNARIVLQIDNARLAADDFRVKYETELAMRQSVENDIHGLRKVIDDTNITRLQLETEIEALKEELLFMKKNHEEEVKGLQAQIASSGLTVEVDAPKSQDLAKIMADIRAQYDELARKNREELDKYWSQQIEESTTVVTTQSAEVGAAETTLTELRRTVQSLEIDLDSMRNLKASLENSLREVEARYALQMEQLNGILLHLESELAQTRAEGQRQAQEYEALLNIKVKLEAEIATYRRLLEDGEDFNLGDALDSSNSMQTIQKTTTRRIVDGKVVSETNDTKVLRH
UniProt Q9H4F8, sequence (Q9H4F8 whole entry): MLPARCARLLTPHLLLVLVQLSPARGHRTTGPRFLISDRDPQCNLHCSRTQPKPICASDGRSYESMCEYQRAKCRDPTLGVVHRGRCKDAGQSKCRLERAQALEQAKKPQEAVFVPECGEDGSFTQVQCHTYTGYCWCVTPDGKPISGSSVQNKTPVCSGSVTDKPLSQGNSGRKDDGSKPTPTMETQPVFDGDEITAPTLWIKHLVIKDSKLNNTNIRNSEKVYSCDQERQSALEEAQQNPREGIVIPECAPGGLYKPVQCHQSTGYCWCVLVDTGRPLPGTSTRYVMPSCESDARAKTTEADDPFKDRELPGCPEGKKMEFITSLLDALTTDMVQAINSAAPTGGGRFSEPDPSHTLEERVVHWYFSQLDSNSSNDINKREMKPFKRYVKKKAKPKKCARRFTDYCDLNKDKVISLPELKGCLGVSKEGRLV
UniProt O60245, sequence (O60245 whole entry): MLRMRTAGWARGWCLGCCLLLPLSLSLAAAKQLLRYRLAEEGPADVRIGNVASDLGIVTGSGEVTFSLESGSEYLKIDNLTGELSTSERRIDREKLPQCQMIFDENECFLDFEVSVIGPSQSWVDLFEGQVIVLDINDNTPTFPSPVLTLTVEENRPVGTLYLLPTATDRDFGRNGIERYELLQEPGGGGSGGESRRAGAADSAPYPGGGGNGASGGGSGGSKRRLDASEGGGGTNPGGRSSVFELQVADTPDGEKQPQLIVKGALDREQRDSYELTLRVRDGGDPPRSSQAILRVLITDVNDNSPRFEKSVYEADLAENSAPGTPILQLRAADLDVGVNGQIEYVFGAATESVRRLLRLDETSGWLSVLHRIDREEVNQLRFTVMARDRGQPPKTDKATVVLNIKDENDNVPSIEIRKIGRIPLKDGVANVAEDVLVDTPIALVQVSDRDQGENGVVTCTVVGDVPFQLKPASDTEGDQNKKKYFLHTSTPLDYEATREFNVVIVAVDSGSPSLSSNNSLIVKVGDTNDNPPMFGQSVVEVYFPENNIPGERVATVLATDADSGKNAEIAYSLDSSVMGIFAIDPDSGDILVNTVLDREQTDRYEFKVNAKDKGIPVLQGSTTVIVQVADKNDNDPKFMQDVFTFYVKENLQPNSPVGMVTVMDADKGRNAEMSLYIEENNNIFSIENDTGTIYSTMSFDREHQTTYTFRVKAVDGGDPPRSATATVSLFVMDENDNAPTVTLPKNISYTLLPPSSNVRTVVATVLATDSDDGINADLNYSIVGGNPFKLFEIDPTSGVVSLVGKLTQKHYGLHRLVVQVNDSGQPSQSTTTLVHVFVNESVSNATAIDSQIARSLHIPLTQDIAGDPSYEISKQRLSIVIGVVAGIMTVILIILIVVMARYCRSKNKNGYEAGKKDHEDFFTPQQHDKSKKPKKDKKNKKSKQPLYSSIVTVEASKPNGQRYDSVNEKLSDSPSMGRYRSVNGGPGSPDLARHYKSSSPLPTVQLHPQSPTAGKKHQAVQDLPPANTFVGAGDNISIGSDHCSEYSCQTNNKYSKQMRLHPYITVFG
UniProt P49184, sequence (P49184 whole entry): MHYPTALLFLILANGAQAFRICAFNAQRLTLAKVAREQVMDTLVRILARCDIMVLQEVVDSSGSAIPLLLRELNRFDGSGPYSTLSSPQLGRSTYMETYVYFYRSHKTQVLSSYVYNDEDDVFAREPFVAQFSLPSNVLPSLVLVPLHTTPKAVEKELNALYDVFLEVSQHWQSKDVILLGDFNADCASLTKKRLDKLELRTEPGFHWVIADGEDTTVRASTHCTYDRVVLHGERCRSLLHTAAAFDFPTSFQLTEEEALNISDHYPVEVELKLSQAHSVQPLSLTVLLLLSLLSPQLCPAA
UniProt P35052, sequence (P35052 whole entry): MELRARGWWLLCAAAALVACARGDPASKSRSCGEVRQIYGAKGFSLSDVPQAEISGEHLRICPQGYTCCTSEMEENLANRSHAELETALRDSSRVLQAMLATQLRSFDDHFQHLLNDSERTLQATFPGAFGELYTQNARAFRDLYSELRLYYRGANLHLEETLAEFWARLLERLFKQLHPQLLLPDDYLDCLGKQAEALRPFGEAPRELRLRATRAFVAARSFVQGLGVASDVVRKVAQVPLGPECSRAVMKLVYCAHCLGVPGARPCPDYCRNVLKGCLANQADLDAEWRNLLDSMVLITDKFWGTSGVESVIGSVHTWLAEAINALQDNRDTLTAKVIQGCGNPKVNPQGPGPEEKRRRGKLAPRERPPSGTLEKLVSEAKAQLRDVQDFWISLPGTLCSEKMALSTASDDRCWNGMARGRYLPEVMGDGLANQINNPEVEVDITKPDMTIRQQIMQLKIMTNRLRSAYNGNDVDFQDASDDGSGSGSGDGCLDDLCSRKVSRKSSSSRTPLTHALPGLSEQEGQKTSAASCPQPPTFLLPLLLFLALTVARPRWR
UniProt Q9H336, sequence (Q9H336 whole entry): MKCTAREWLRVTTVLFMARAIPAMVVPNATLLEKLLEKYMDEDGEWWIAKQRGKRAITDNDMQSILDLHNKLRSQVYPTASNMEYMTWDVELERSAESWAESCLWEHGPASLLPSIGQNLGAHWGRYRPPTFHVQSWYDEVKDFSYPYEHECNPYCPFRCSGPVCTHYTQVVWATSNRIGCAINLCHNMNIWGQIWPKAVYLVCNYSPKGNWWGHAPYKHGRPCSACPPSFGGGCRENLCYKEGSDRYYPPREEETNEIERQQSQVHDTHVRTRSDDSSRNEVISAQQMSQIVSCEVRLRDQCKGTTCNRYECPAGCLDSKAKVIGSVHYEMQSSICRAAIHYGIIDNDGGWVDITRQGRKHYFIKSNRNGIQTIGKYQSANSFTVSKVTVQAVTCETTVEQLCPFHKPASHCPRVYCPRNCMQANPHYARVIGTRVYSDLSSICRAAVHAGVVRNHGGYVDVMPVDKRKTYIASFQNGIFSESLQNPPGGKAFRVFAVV

Target | lysine labeling ratio R10:1
KRT18 (lysine site: K372) (UniProt P05783) | 2.29
DNASE1L1 (lysine site: K33) (UniProt P49184) | 11
UniProt O60245 (lysine site: K875) | 1.6 (active)
SLC44A2 (lysine site: K62) (UniProt Q8IWA5) | 2.64
UniProt Q15149 (lysine site: K3384) | 4.26
THRAP3 (lysine site: K486) (UniProt Q9Y2W1) | 1.7 (active)
PTPRM (lysine site: K234) (UniProt P28827) | 1.53 (active)
ITGAV (lysine site: K360) (UniProt P06756) | 1.23 (active)
TLN1 (lysine site: K1190) (UniProt Q9Y490) | 14.3
NUMA1 (lysine site: K751) (UniProt Q14980) | 2.82
RPL5 (lysine site: K284) (UniProt P46777) | 1.68 (active)
INSR (lysine site: K903) (UniProt P06213) | 2.04
GPC1 (lysine site: K363) (UniProt P35052) | 7.78
KRT18 (lysine site: K118) (UniProt P05783) | 6.22
UniProt Q8N441 (lysine site: K30) | 3.03
P4HB (lysine site: K71) (UniProt P07237) | 7.22
SMOC1 (lysine site: K223) (UniProt Q9H4F8) | 4.99
RPS19 (lysine site: K143) (UniProt P39019) | 1.75 (active)
UniProt Q15149 (lysine site: K2411) | 4.67
UniProt Q9H336 (lysine site: K242) | 2.36

Target | lysine labeling ratio R10:1
ROBO1 (lysine site: K214) (UniProt Q9Y6N7) | 4.58
KRAS (lysine site: K128) (UniProt P01116) | 1.02 (active)
UniProt P62249 (lysine site: K130) | 4.97
UniProt O60245 (lysine site: K223) | 5.15
ROBO1 (lysine site: K137) (UniProt Q9Y6N7) | 5.8
AHNAK (lysine site: K130) (UniProt Q09666) | 1.37 (active)
DSG2 (lysine site: K251) (UniProt Q14126) | 8.19
NPTN (lysine site: K260) (UniProt Q9Y639) | 1 (active)
UniProt Q86UP0 (lysine site: K324) | 1.82 (active)
UniProt P62826 (lysine site: K71) | 2.74
SMOC1 (lysine site: K53) (UniProt Q9H4F8) | 2.22
PTPRS (lysine site: K370) (UniProt Q13332) | 2.37
CACNA2D1 (lysine site: K634) (UniProt P54289) | 3.07
UniProt Q13131 (lysine site: K56) | 14.5
FSCN1 (lysine site: K74) (UniProt Q16658) | 1.36 (active)
CCT5 (lysine site: K214) (UniProt P48643) | 1.21 (active)
MET (lysine site: K380) (UniProt P08581) | 1.21 (active)
RPL28 (lysine site: K84) (UniProt P46779) | 2.27
NUMA1 (lysine site: K1024) (UniProt Q14980) | 1.17 (active)
SND1 (lysine site: K177) (UniProt Q7KZF4) | 0.9 (active)
